ALOX12 inh – blocks human arachidonate 12S-lipoxygenase | P18054 | purified 12hLO, xylenol orange hydroperoxide absorbance | Potency, µM (highest dose often 108 µM), for the others: at the highest dose activity change, negative = inhibition, actives largely listed as inhibitors | 580,000 compounds, 1.1% hits | AID 1671190; also: potency is read from the fitted curve at half-maximal effect; % is scaled to controls: 0 for no effect and ±100 for the full control effect
Target sequence (P18054 whole entry, looked up): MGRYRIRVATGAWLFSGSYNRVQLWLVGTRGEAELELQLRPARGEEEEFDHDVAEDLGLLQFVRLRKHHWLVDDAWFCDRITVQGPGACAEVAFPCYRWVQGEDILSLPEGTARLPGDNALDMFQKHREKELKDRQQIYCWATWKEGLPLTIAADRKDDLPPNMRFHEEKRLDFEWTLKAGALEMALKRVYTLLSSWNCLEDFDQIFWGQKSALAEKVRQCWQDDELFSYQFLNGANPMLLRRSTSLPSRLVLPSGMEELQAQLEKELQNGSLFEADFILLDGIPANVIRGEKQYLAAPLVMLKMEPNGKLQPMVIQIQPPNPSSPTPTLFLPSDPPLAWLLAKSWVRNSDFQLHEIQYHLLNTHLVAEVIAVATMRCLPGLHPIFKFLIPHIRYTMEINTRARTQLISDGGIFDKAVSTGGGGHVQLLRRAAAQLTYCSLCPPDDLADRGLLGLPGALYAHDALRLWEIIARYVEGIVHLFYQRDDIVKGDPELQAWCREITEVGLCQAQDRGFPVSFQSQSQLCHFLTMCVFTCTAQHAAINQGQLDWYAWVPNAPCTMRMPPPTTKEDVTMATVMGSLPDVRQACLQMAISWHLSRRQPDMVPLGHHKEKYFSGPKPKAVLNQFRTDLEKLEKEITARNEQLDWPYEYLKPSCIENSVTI
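Purified human 12hLO (150 nM final) in 25 mM Hepes, 0.01% Triton X-100, pH 7.0 was preincubated 15 min at room temperature with compound. Then 40 uM arachidonic acid was added, 30 min. Hydroperoxide was read by Fe-XO absorbance ratio 573/405 nm.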
CCT chaperon mod – modulators of cytosolic chaperonin (CCT/TRiC) activity; purified chaperonin ATPase assay, HTRF ADP detection, 30 min; activity change, % (no concentration beside the values), hits read low; 360,000 compounds, 0.3% hits; AID 651819; in the data active = activity change below about -30%; also: % is scaled to controls: 0 for no effect and ±100 for the full control effect
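TRiC (40 or 20 nM final, by batch activity) in 30 mM Tris pH 7.4, 100 mM KCl, 5 mM MgCl2, 1 mM DTT was treated with compound at 76 uM single dose, then 10 uM ATP, 30 min at 37 °C. ADP was read by HTRF Transcreener.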
p53 reactivation – re-activators of mutant p53; AID 504706; H1299 p53-A138V BP100-luciferase reporter, luminescence, 24 h; Potency, µM (top dose mostly 92.2 µM), for the others: at the top dose activity change, positive = activation, usual class: activators; 320,000 compounds, 0.063% hits; also: potency is read from the fitted curve at half-maximal effect; % of control where 0% means no effect; nearly all actives have a fitted effect of over 45% in size
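H1299 (p53-null), stable ts p53-A138V + BP100-Luc; 1000 cells/well, Opti-MEM/10% FBS; cpd 4 pt, 1:5; 24 h, 37 deg C, 5% CO2; detection reagent 10 min RT; luminescence.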
MmCpn inh – inhibitors of Methanococcus maripaludis chaperonin TRiC (MmCpn) | purified Mm-Cpn ATPase, ADP Transcreener TR-FRET | Potency, µM (highest dose often 76.9 µM), for inactives: at the top dose activity, negative = inhibition, usual class: inhibitors | 330,000 compounds, 0.031% hits | AID 504842; also: potency is read from the fitted curve at half-maximal effect; % is scaled to controls: 0 for no effect and ±100 for the full control effect; nearly all actives have a fitted effect of over 80% in size
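Measured: ADP formation by purified Mm-CPN. Conditions: 25 nM protein, 10 uM ATP, Tris pH 7.4 with Mg2+, K+ and DTT, 37°C for 30 min. Detection: Transcreener HTRF after 30 min at room temperature.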
PINK1 expr mod – PINK1 expression modulation; Potency, µM (series often up to 76.6 µM), for inactives: at the highest dose activation (PINK1 increase), hits mostly activators; PINK1 immunofluorescence, high-content cytometry, 24 h; 410,000 compounds, 0.2% hits; active = well fitted activation curve with a large enough effect; inconclusive = small, poorly fitted or top-dose-only effect; cell line not stated here; also: potency is read from the fitted curve at half-maximal effect; % of control where 0% means no effect; nearly all actives have a fitted effect of over 65% in size
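Readout is PINK1 immunofluorescence, quantified alongside mitochondrial, cell and nuclear markers by laser-scanning microplate cytometry. Cells from a stable line were exposed to compound titrations (5 concentrations) for 24 hours, with CCCP controls.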
ASM inhibitor – human S-ASM enzyme inhibition; P17405; placental ASM, HMU-PC fluorogenic substrate, 60 min; Potency, µM (top dose mostly 57.5 µM), for the others: at the top dose activity change, negative = inhibition, hits mostly inhibitors; 340,000 compounds, 0.006% hits; AID 504937; also: potency is read from the fitted curve at half-maximal effect
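Steps: dispense placental human ASM, pin compound, wait 10 min at room temperature, add HMU-PC0 substrate at 9 uM final, incubate 60 min at 37 °C, add stop solution raising pH to 10, read fluorescence.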
* hit, by the source's call; i = inactive; ? = inconclusive; . = not tested or not shown; ! = not active in a repeat; [ ] = dose if it differs, or a comment. Most compounds without a hit are left out; they make up all but 1.4% or so of the library. Unless noted, calls follow the shape of the dose curve; as a rule, active = well fitted curve in the direction sought with a large enough effect; inconclusive = small, poorly fitted or top-dose-only effect, or another doubt; inactive = no such curve, though single readings can be large; an effect the other way counts as inactive or inconclusive.

SMILES | ALOX12 inh | CCT chaperon mod | p53 reactivation | MmCpn inh | PINK1 expr mod | ASM inhibitor
Cc1oc(-c2ccccc2)nc1Cn1cnc(C#N)n1 | 6% | . | . | . | . | .
Cc1cc(C(F)(F)F)n2nc(C)c(-c3ccc(Cl)cc3)c2n1 | -20% | -3 | 3% | 0% | 0% | 1%
Cc1cc(C)c2nc(N3C(=O)C(O)=C(C(=O)c4ccco4)C3c3cccc(O)c3)sc2c1 (centres undefined) | 25µM* | 1 | -5% | -4% | 5% | -1%
Cc1cc(C(=O)O)ccc1NCc1cccnc1 | 0% | -4 | . | 0% | -1% | 11%
Cn1c(=O)[nH]c(=O)c2c1nc(SCC(=O)c1ccccc1)n2CCCc1ccccc1 | -17% | . | . | . | . | .
O=C1c2ccccc2C(Nc2cccnc2)N1Cc1ccccc1 (centres undefined) | -3% | -1 | -1% | 0% | 3% | -1%
CC1=CCC2C(C1)C2(C)C (centres undefined) | 79µM* | . | . | . | . | .
Cc1nnc(SCC(=O)c2c[nH]c(C(=O)N3CCCC3)c2)n1C1CC1 | 1% | . | . | . | . | .
CC(=O)N1CCN(C(C(=O)O)c2c[nH]c3ccc(NC(=O)C(C)C)cc23)CC1 (centres undefined) | -20% | . | . | . | . | .
CCN(CC)C(=O)C1=C(C)N(Cc2ccc(OC)cc2)C(=O)C(CC(=O)NCCN2CCOCC2)C1 (centres undefined) | 16µM* | -1 | . | . | 2% | .
O=C(NCCc1ccccn1)C1CCC1 | 1% | . | . | . | . | .
CC1CCC(COC(=O)C[N+]2(C)CCCCC2)C(C)C1 (centres undefined) | 22µM* | . | . | . | . | .
COc1ccc(-c2c(NC(=O)c3cccs3)oc3ccccc3c2=O)cc1 | -2% | . | . | . | . | .
COc1cc2cc(C(=O)NCC(=O)Nc3ccc4c(c3)OCCO4)[nH]c2c(OC)c1OC | -1% | . | . | . | . | .
COc1ccccc1/C=C/C(=O)c1ccccc1 | 0% | -2 | 32µM* | -6% | -1% | -1%
Cc1cc(C)c2oc(C(=O)Nc3ccc(OC(F)F)cc3)cc(=O)c2c1 | 79% | . | . | . | . | .
COC(=O)c1[nH]c2ccccc2c1NC(=O)CN1CCC2(CC1)OCCO2 | -6% | . | . | . | . | .
O=C(CC(=O)N/N=C/c1ccccc1[N+](=O)[O-])N/N=C/c1ccccc1[N+](=O)[O-] | -6% | . | . | . | . | .
COc1cccc(C(=O)c2c[nH]c(C(=O)NCc3ccco3)c2)c1 | 69% | -42* | 13% | -1% | -1% | 0%
O=c1[nH]c(=S)[nH]c2sccc12 | 8.9µM* | -3 | -3% | -6% | -1% | 8%
O=C(/C=C/c1ccc(-c2ccc(Cl)cc2Cl)o1)c1ccc(Br)cc1 | 8.9µM* | . | . | . | . | .
O=C(CSc1n[nH]c(-c2cc(Br)ccc2O)n1)N1CCOCC1 | -1% | . | . | . | . | .
O=C(NC(=S)NCc1ccc2c(c1)OCO2)c1ccccc1 | 16µM* | 1 | -3% | 1% | 0% | -9%
CC1(C(=O)NC2COC2)CN(Cc2ccccc2)Cc2ccc(Nc3ccccc3)nc21 (centres undefined) | -9%[176 µM] | . | . | . | . | .
Cc1ccc(NC(=O)c2cc(N3C(=O)C=CC3=O)ccc2N2CCOCC2)cc1 | 10µM* | -3 | -11% | 2% | 11% | -2%
SMILES | ALOX12 inh | CCT chaperon mod | p53 reactivation | MmCpn inh | PINK1 expr mod | ASM inhibitor
O=C(/N=C1\NC(=O)C(F)(C(F)(F)F)S1)NC1CCCCC1 (centres undefined) | 10µM* | -1 | ? | -8% | -1% | 2%
CC(C)CC(=O)Nc1ccc2c(c1)oc1ccccc12 | -9% | -40* | ? | 1% | 3% | -2%
Nc1nc2c(s1)C(c1cc(Cl)ccc1F)CC(=O)N2 (centres undefined) | 35µM* | . | . | . | . | .
Cc1cnc(C(=O)Oc2ccc(Br)cc2)cn1 | 16% | . | . | . | . | .
CCc1ccc(C(=O)N2CCC(C3CCNC3)CC2)cc1 (centres undefined) | -4% | . | . | . | . | .
COC(=O)c1ccccc1NC(=S)NC(=O)COc1ccccc1 | 0% | -3 | 7% | 0% | 2% | 3%
O=[N+]([O-])c1ccc(/C=N/c2nc3c(s2)CCCC3)cc1 | -27% | . | . | . | . | .
COC(=O)Cc1ccc(NC(=S)NCCSc2ccc(C)cc2)cc1 | 45µM* | -2 | 13% | 0% | 0% | -1%
COc1cccc(CNC(=O)CSc2nc(C3CC3)nc3ccccc23)c1 | -8% | . | . | . | . | .
CC1CCN(C(=O)c2cc3ccccc3o2)CC1 | 25% | -36* | ? | 0% | 1% | -3%
COc1cc(/C=C2\SC(=S)N(CC(=O)NC3=NCCS3)C2=O)cc(OC)c1OC | 2% | 0 | -1% | -2% | 28µM* | 5%
O=C1/C(=C/c2ccc(-c3ccc(F)cc3)o2)Cc2ccccc21 | 18µM* | . | . | . | . | .
Cc1ccc(-c2cc(C(=O)Nc3nnc(C)s3)c3ccccc3n2)cc1 | -34% | . | . | . | . | .
N#Cc1nc(COc2cccc(Cl)c2)oc1NCc1ccc2c(c1)OCO2 | 13µM* | . | . | . | . | .
Cc1ccccc1NC(=S)NCc1ccc2c(c1)cc(C)n2C | ? | -2 | 16% | -25% | 5% | 5%
O=C1CNC(=S)N1c1nc(-c2ccccc2)cs1 | -6% | -4 | 10µM* | -11% | 1% | 0%
CC(CCc1ccccc1)NC(=O)CC1CCCC1 (centres undefined) | 3% | . | . | . | . | .
CC(Sc1nc(Cl)nc2nc[nH]c12)C(=O)NCCc1ccc(O)cc1 (centres undefined) | -4% | . | . | . | . | .
O/N=C/c1ccccc1I | 10% | . | . | . | . | .
COc1cccc(NC(=S)NN=C2CCCCCC2)c1 | ? | -3 | 1% | -2% | 1% | -1%
